PubChem BioAssay AID1259245 (Vanderbilt High Throughput Screening Facility, 2017)
Values joined by “and” are separate entries in the source; they are usually repeats but may differ in a detail not shown here. Equal values may be shown once. About 1,400 (3.5%) of roughly 40,000 compounds were called active.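 Rule for the calls: active = any of four per-well response measures lying three or more SD from its plate-wide compound average, in either direction; inactive = the rest, inconclusive results apart.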 The entries come from a sample that favours actives as a whole.

Target: Voltage-dependent calcium channel gamma-2 subunit (Mus musculus) + Glutamate receptor 2 (Rattus norvegicus) (UniProt O88602+P19491)
Sequence (O88602 whole entry, looked up): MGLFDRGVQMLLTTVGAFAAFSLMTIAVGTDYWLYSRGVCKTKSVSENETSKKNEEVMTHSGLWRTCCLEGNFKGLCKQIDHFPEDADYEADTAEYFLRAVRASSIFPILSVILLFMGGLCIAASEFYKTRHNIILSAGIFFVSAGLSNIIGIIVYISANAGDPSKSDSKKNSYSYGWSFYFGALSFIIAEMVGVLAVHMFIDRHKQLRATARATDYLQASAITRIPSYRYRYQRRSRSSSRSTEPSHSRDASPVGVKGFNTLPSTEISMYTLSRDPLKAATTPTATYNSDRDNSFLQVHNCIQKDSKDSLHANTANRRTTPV
Sequence (P19491 whole entry, looked up): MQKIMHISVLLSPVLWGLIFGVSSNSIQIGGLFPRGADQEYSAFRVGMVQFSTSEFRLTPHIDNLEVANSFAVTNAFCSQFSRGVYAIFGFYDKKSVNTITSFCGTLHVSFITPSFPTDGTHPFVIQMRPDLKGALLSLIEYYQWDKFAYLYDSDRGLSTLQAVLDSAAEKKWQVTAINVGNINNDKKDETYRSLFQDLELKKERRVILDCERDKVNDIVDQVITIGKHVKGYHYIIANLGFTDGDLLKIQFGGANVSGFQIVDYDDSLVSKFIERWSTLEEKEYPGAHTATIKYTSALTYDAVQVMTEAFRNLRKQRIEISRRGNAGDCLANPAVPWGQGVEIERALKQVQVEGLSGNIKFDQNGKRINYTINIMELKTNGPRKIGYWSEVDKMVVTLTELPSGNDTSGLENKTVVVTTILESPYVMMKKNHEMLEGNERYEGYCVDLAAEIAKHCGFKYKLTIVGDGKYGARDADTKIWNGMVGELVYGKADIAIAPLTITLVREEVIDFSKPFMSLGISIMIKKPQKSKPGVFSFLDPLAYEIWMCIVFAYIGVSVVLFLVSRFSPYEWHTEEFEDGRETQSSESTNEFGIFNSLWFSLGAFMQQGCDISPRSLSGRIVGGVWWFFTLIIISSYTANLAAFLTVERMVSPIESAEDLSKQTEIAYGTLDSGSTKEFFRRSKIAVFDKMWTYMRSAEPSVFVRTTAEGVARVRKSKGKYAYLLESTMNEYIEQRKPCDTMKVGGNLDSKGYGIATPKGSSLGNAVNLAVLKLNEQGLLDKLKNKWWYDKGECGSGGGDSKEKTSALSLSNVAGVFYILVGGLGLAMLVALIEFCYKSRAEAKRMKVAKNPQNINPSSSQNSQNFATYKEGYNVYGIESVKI
Assay: modulators of GluA2-stargazin AMPA receptor complexes, primary screen, cell-based, membrane potential dye (AID 1259245)
Settings: HEK293 GluA2+stargazin, membrane potential dye (FDSS), glutamate EC50, at 30 µM, hits were called plate by plate, in both directions; compound max-min signal: compound-alone response (agonism); glutamate slope, % of max: measured here: glutamate response slope, % max

SMILES | compound max-min signal | glutamate response, % of max | glutamate slope, % of max
CC(=O)N1CC(C(=O)Nc2cccc3nsnc23)C1 | 0.0775 | 30.1% (inactive) | 49.8%
COc1cccc2sc(N(Cc3ccco3)C(=O)CSCc3ccccc3)nc12 | 0.0832 | 31.9% (inactive) | 54.9%
O=C(Nc1c2c(nn1-c1ccc(F)cc1)CSC2)C(=O)N1CCCCCC1 | 0.071 | 32% (active) | 43.4%
COc1ccc(NC(C)=O)cc1NC(=O)CCCn1nc(-c2ccccc2)ccc1=O | 0.08 | 33.8% (inactive) | 52.7%
O=C(Cc1csc(NC(=O)c2ccc(=O)[nH]c2)n1)NCCC1=CCCCC1 | 0.0625 | 14.3% (inactive) | 44.1%
Cc1cc(C(=O)O)c2cccc(Cl)c2n1 | 0.0395 and 0.0789 | 80.9% (inactive) and 28.3% (inactive) | 99.3% and 46.1%
COc1ccc(CNC(=O)C(=O)NCC2CCN(Cc3cccs3)CC2)cc1 | 0.0534 | 41.2% (inactive) | 57.3%
COc1ccc(CCNC(=O)Nc2c[nH]c3ccccc23)cc1 | 0.127 | 40.6% (inactive) | 64.1%
CCC(C(=O)Nc1cc(C)nn1-c1nc2c(cnn2-c2ccccc2)c(=O)[nH]1)c1ccccc1 (centres undefined) | 0.102 | 34.9% (inactive) | 55.6%
Cc1cc([N+](=O)[O-])ccc1NC(=O)C(=O)NCc1ccncc1 | 0.158 | 47.7% (inactive) | 65.6%
CCC(C)NC(=O)/C=C/c1cc(OC)ccc1OC (centres undefined) | 0.0444 and 0.0831 | 100% (inactive) and 35.1% (inactive) | 112% and 48.5%
CCOc1ccccc1Nc1nnc(Cc2ccc(OC)cc2)c(=O)[nH]1 | 0.0678 | 46% (inactive) | 67.9%
Cc1ccc(CN2C(=O)NC3(CCN(C(=O)c4ccccc4F)CC3)C2=O)cc1 | 0.0483 | 11.7% (inactive) | 23.5%
CCSc1nnc(-c2ccc(C)cc2)n1-c1ccccc1 | 0.0317 | 0.366% (inactive) | -1.02%
Cc1cnc2c(c1NCCc1ccc(S(N)(=O)=O)cc1)c(=O)n(C)c(=O)n2C | 0.167 | 32.2% (active) | 50%
COc1ccc(CCNC(=O)CCc2sc(C)nc2-c2cccs2)cc1 | 0.0606 | 19.1% (inactive) | 37.1%
CCOCCn1c(=NC(=O)c2cc(C)no2)sc2cc(OC)c(OC)cc21 | 0.187 | 27.5% (active) | 50.7%
COc1cccc(NC(=O)c2ccc(=O)n(Cc3cccc(C(F)(F)F)c3)c2)c1 | 0.0915 | 23.5% (inactive) | 41.6%
COc1ccccc1NC(=O)c1csc(NS(=O)(=O)c2ccccc2)n1 | 0.0914 | 30.6% (inactive) | 47.5%
Cc1ccc(C(=O)CSc2nccn(-c3ccc(Cl)cc3)c2=O)c(C)c1 | 0.0972 | 25.5% (inactive) | 43.4%
COc1ccc(OC)c(-c2ccc(=O)n(CC(=O)N3CCOCC3)n2)c1 | 0.0773 | 62.3% (inactive) | 97.9%
COc1ccc(/C=C2\Oc3c(ccc4c3CN(c3ccc(F)cc3)CO4)C2=O)c(OC)c1OC | 0.103 | 23.7% (inactive) | 51.7%
COC(=O)c1ccc(NC(=O)CSc2ccc(NC(=O)c3ccco3)nn2)cc1 | 0.0425 | 23.1% (active) | 46.9%
